# Laboratory results from PubChem BioAssay (EPA / NIEHS).
# The source made the active and inactive calls. How the source made its calls: active means hit-call score of the fitted dose curve at least 0.9, where 1 is the maximum; inactive means score below 0.9.
# Columns and labels:
# [1] = APR_HepG2_CellLoss_72hr: Apredica 72-hour HepG2 Assay for Cell Loss (AID 2282915); details: high-content imaging
# In short: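 HepG2 cells exposed 72 h to compound at 0.39–200 uM (10 concentrations, duplicate) in 0.5% DMSO. Fixed with 3.7% formaldehyde and Hoechst 33342-stained. Imaged at 20x; nuclear count gives cell number, fitted bidirectionally versus DMSO.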
# [2] = APR_HepG2_P-H2AX_72hr: Apredica 72-hour HepG2 Assay for H2AX Phosphorylation (AID 2282916); details: imaging, actives raise or lower the signal;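 further: phospho-histone H2A.x immunostain intensity per cell marking DNA damage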
# In short: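 Phospho-histone H2A.x immunofluorescence, multiplexed with Hoechst and c-Jun, quantified by high-content imaging. Compounds applied to HepG2 for 72 h across ten concentrations (0.39–200 uM, 0.5% DMSO), in duplicate; DMSO baseline.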
# [3] = APR_HepG2_MitoMembPot_72hr: Apredica 72-hour HepG2 Assay for Mitochondrial Membrane Potential (AID 2282917); details: imaging, actives raise or lower the signal
# In short: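 HepG2 cells dosed 72 hr with compound at 0.39–200 uM in duplicate, 0.5% v/v DMSO final. Mitochondria stained with 250 nM MitoTracker Red CMXRos for 30 min before formaldehyde fixation, imaged by high-content fluorescence; bidirectional fit versus DMSO.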
# [4] = APR_HepG2_MitoticArrest_72hr: Apredica 72-hour HepG2 Assay for Mitotic Arrest (AID 2282918); details: high-content imaging, actives raise or lower the signal
# In short: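 HepG2 cells were exposed for 72 hr to compound at 0.39–200 uM (10 concentrations, duplicate) in 0.5% v/v DMSO, fixed in 3.7% formaldehyde, immunostained for phospho-histone H3 with Hoechst 33342 and imaged by high-content fluorescence; bidirectional fits versus DMSO.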
# [5] = APR_HepG2_MicrotubuleCSK_72hr: Apredica 72-hour HepG2 Assay for Microtubule CSK Stabilty (AID 2282919); details: HepG2 microtubule cytoskeleton, high-content imaging, actives raise or lower the signal
# In short: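 HepG2, 72 hr cmpd exposure, 0.39–200 uM (10 pts, duplicate), 0.5% DMSO. 3.7% formaldehyde fix, 0.5% Triton perm, anti-alpha-tubulin/Cy5 plus Hoechst. HCS fluorescence intensity; bidirectional fit vs DMSO baseline; taxol as positive control.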
# [6] = APR_HepG2_P-H2AX_24hr: Apredica 24-hour HepG2 Assay for H2AX Phosphorylation (AID 2282920); details: high-content imaging, actives raise or lower the signal
# In short: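 HepG2 human liver cells were exposed for 24 hr to compounds at 0.39–200 uM in duplicate, with 0.5% v/v DMSO final. Fixed cells were immunostained for phospho-histone H2A.x plus Hoechst 33342, imaged by HCS fluorescence, and fitted bidirectionally against DMSO.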
# [7] = APR_HepG2_StressKinase_72hr: Apredica 72-hour HepG2 Assay for Stress Kinase (AID 2282921); details: HepG2 stress kinase (phospho-c-Jun) imaging, actives raise or lower the signal
# In short: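 Stress kinase signal is phospho-c-Jun immunofluorescence (1:500 primary, Cy3 secondary) in fixed, permeabilized human HepG2 cells imaged at 20x. Exposure lasted 72 hr over ten concentrations from 0.39 to 200 uM, 0.5% DMSO, in duplicate. Bidirectional fit versus DMSO.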
# [8] = APR_HepG2_StressKinase_24hr: Apredica 24-hour HepG2 Assay for Stress Kinase (AID 2282922); details: HepG2 stress kinase (phospho-c-Jun) imaging, actives raise or lower the signal
# In short: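 Read-out: phospho-c-Jun immunofluorescence (Cy3 secondary) quantified by high-content imaging at 20x, nuclei defined by Hoechst 33342. Human HepG2 liver cells dosed 24 hr, 0.39–200 uM, DMSO 0.5% v/v; gain or loss of signal fitted relative to DMSO.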
# [9] = APR_HepG2_p53Act_72hr: Apredica 72-hour HepG2 Assay for p53 Activation (AID 2282923); details: high-content imaging, actives raise or lower the signal;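 further: average cellular p53 protein immunofluorescence intensity in HepG2 cells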
# In short: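 After 72 h with compound (ten points, 0.39 to 200 uM, final DMSO 0.5% v/v), fixed HepG2 cells were labelled with sheep anti-p53 and Hoechst 33342 and imaged; gain or loss versus DMSO scored.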
# [10] = APR_HepG2_MitoMass_72hr: Apredica 72-hour HepG2 Assay for Mitochondrial Mass (AID 2282924); details: high-content imaging, actives raise or lower the signal;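 further: MitoTracker Red CMXRos stain intensity per cell imaged as mitochondrial mass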
# In short: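 Read-out: MitoTracker Red fluorescence intensity from automated imaging (20x, six fields per well) in human HepG2 liver cells. Dosing ran 72 hr, 0.39–200 uM, 0.5% DMSO; bidirectional curve fitting versus DMSO baseline.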
# [11] = APR_HepG2_NuclearSize_72hr: Apredica 72-hour HepG2 Assay for Nuclear Size (AID 2282925); details: high-content imaging, actives raise or lower the signal
# In short: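 Read-out: nuclear diameter from Hoechst 33342 images (ArrayScan, 20x, six fields/well), via cell-cycle image analysis. HepG2 were dosed 0.39–200 uM for 72 hr in 0.5% DMSO. Bidirectional fit relative to DMSO.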
# [12] = ATG_CRE_CIS: Attagene CIS-FACTORIAL HepG2 Assay for human cAMP Responsive Element (CRE) binding protein 3 (AID 2282926); details: HepG2 CRE cis-reporter, Attagene multiplexed mRNA; actives raise or lower the signal
# In short: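 Capillary electrophoresis of 6-FAM-labelled, HpaI-digested PCR products quantified reporter transcripts. These came from HepG2 transiently transfected with cis-element reporters and exposed to test chemicals for 24 hours, with DMSO defining baseline activity.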
# [13] = biological target: CCAAT/enhancer-binding protein beta (Homo sapiens) (UniProt P17676); assay: ATG_C_EBP_CIS: Attagene CIS-FACTORIAL HepG2 Assay for human CCAAT/Enhancer Binding Protein (C/EBP) beta (AID 2282927); details: HepG2 Attagene cis-factorial transcription factor reporter; actives raise or lower the signal
# Sequence of CCAAT/enhancer-binding protein beta (Homo sapiens) (P17676 whole entry, looked up): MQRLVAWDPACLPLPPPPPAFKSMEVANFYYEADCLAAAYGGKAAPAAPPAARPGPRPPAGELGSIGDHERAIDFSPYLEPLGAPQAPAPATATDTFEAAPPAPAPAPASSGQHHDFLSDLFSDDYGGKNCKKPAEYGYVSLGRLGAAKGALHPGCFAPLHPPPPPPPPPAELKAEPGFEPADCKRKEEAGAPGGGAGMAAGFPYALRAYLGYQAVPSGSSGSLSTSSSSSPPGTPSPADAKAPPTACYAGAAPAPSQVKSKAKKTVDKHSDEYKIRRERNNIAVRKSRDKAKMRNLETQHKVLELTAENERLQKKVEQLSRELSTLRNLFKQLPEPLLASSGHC
# In short: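 Transiently transfected HepG2 (MRTU library, endogenous TF-driven promoters); 24 h dosing; total RNA → oligo(dT) RT → PCR → 6-FAM primer extension → HpaI digest → CE; fit bidirectionally vs DMSO.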
# [14] = ATG_CMV_CIS: Attagene CIS-FACTORIAL HepG2 Assay for human CMV (Internal Marker) (AID 2282928); details: HepG2 CMV promoter reporter, transcription factor profiling; actives raise or lower the signal;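 further: endpoint acts as a background internal control marker rather than a target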
# In short: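 Readout: fluorescent reporter cDNA fragments separated by capillary electrophoresis after RT-PCR and HpaI cut. Cells: HepG2 carrying transfected cis-promoter reporter constructs, dosed 24 h. Endpoint serves as background internal-marker control, fit bidirectionally versus DMSO.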
# [15] = ATG_DR4_LXR_CIS: Attagene CIS-FACTORIAL HepG2 Assay for human Liver X Receptor (LXR), DR4 submotif (AID 2282929); details: HepG2 Attagene DR4 cis-reporter, mRNA transcription; actives raise or lower the signal
# In short: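 The endpoint is DR4-element-driven reporter transcripts after 24 h chemical exposure of transfected HepG2 cells. These were measured via RT-PCR and capillary electrophoresis, and gain or loss of signal was fitted relative to DMSO controls.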
# [16] = biological target: Aryl hydrocarbon receptor (Homo sapiens) (UniProt P35869); assay: ATG_Ahr_CIS: Attagene CIS-FACTORIAL HepG2 Assay for human Aryl Hydrocarbon Receptor (Ahr) (AID 2282930); details: HepG2 AhR cis-factorial reporter transcription; actives raise or lower the signal
# Sequence of Aryl hydrocarbon receptor (Homo sapiens) (P35869 whole entry, looked up): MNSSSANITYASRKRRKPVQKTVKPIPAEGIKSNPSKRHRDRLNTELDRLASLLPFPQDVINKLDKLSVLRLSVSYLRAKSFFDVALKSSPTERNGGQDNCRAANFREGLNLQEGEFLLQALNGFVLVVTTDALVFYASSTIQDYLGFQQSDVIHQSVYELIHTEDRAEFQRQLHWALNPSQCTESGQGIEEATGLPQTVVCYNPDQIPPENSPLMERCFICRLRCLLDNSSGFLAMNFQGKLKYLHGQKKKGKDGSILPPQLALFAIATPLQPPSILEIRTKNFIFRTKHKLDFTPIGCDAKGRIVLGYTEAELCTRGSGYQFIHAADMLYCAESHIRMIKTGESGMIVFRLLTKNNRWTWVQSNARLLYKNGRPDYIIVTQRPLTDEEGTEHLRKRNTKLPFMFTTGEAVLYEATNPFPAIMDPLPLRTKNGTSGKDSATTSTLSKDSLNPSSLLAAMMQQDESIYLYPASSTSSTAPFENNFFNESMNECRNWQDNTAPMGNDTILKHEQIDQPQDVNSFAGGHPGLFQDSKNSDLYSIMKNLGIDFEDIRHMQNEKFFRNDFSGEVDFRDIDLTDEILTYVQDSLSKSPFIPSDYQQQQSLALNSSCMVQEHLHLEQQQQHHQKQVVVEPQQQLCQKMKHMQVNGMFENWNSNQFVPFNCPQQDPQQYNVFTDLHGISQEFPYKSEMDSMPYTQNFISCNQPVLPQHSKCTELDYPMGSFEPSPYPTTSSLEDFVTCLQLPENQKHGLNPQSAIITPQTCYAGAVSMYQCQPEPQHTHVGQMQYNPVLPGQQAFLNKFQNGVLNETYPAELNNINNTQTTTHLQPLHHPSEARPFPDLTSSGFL
# In short: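 Read-out: reporter mRNA quantified by RT-PCR with fluorescent primer extension and capillary electrophoresis. Human HepG2 liver cells carried transfected cis-promoter reporter units and were exposed to chemical for 24 h; gain or loss fitted relative to DMSO.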
# [17] = ATG_AP_1_CIS: Attagene CIS-FACTORIAL HepG2 Assay for human Activator Protein 1 (AP-1) (AID 2282931); details: HepG2 Attagene cis-factorial AP-1 reporter mRNA; actives raise or lower the signal
# In short: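 Readout is reporter transcript level from endogenous transcription factor activity, quantified by RT-PCR with fluorescent primer extension and capillary electrophoresis. Transiently transfected HepG2 cells, 24 h exposure. Curves fitted both directions versus DMSO.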
# [18] = ATG_AP_2_CIS: Attagene CIS-FACTORIAL HepG2 Assay for human Activator Protein 2 (AP-2) (AID 2282932); details: HepG2 AP-2 cis-reporter, Attagene transcription factor profiling; actives raise or lower the signal
# In short: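 Liver-derived HepG2 line, cis-reporter system measuring endogenous factors; 24 h dosing; reporter mRNA detected by fluorescent RT-PCR and capillary electrophoresis.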
# [19] = ATG_BRE_CIS: Attagene CIS-FACTORIAL HepG2 Assay for human Bone Morphogenetic Protein (BMP) Response Element (BRE) (AID 2282933); details: HepG2 BMP response element reporter, Attagene transcription factor profiling; actives raise or lower the signal
# In short: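 Endogenous transcription factor activity at a BMP response element was monitored in transfected HepG2 cells 24 h after dosing. Fluorescent RT-PCR products were resolved by capillary electrophoresis, and activity was fitted in both directions versus DMSO.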
# [20] = biological target: Retinoic acid receptor alpha (Homo sapiens) (UniProt P10276); assay: ATG_DR5_RAR_CIS: Attagene CIS-FACTORIAL HepG2 Assay for human Retinoic Acid Receptor Alpha (RARE), DR5 submotif (AID 2282934); details: HepG2 Attagene cis-factorial RARE DR5 reporter, mRNA; actives raise or lower the signal
# Sequence of Retinoic acid receptor alpha (Homo sapiens) (P10276 whole entry, looked up): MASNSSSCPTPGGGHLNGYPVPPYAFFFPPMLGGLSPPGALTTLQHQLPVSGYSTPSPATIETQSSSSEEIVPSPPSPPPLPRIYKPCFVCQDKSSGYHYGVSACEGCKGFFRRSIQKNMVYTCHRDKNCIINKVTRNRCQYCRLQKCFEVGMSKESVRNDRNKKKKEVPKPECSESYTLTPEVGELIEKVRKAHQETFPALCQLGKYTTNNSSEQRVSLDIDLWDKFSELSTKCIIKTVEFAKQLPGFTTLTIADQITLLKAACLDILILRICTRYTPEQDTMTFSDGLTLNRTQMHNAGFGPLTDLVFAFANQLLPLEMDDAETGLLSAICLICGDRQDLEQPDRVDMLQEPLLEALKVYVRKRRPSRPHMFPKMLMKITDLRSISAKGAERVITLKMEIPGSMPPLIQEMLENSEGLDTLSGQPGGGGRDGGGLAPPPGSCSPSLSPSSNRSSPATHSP
# In short: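 Read-out: DR5-driven reporter transcript measured by RT-PCR, 6-FAM primer extension, HpaI digest and capillary electrophoresis. Human HepG2 liver cells carry transiently transfected cis-element reporter constructs; dosing lasts 24 h. Gain or loss of signal fitted against DMSO baseline.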
smiles,measurement,setting,value
CC[C@H](C)[C@H]1O[C@]2(C=C[C@@H]1C)C[C@@H]1C[C@@H](C/C=C(\C)[C@@H](O[C@H]3C[C@H](OC)[C@@H](O[C@H]4C[C@H](OC)[C@@H](O)[C@H](C)O4)[C@H](C)O3)[C@@H](C)/C=C/C=C3\CO[C@@H]4[C@H](O)C(C)=C[C@@H](C(=O)O1)[C@]34O)O2 (tested in a mixture with another compound),outcome,[1],inactive
same,outcome,[2],inactive
same,outcome,[3],inactive
same,outcome,[4],inactive
same,outcome,[5],inactive
same,outcome,[6],inactive
same,outcome,[7],inactive
same,outcome,[8],inactive
same,outcome,[9],inactive
same,outcome,[10],inactive
same,outcome,[11],inactive
same,outcome,[12],inactive
same,outcome,[13],inactive
same,outcome,[14],inactive
same,AC50,[15],1.75 µM (active)
same,outcome,[16],inactive
same,outcome,[17],inactive
same,outcome,[18],inactive
same,outcome,[19],inactive
same,outcome,[20],inactive
CC1(c2ccc(Oc3ccccc3)cc2)OC(=O)N(Nc2ccccc2)C1=O (stereo not given),AC50,[1],32.6 µM (active)
same,outcome,[2],inactive
same,outcome,[3],inactive
same,outcome,[4],inactive
same,outcome,[5],inactive
same,AC50,[6],93.2 µM (active)
same,outcome,[7],inactive
same,outcome,[8],inactive
same,AC50,[9],121 µM (active)
same,outcome,[10],inactive
same,outcome,[11],inactive
same,AC50,[12],1.3 µM (active)
same,outcome,[13],inactive
same,outcome,[14],inactive
same,outcome,[15],inactive
same,outcome,[16],inactive
same,outcome,[17],inactive
same,outcome,[18],inactive
same,AC50,[19],1.14 µM (active)
same,outcome,[20],inactive
Cc1cc(C)nc(NC(=O)NS(=O)(=O)c2ccccc2C(=O)OC2COC2)n1,outcome,[1],inactive
same,outcome,[2],inactive
same,outcome,[3],inactive
same,outcome,[4],inactive
same,outcome,[5],inactive
same,outcome,[6],inactive
same,outcome,[7],inactive
same,outcome,[8],inactive
same,outcome,[9],inactive
same,outcome,[10],inactive
same,outcome,[11],inactive
same,outcome,[12],inactive
same,outcome,[13],inactive
same,outcome,[14],inactive
same,outcome,[15],inactive
same,outcome,[16],inactive
same,outcome,[17],inactive
same,outcome,[18],inactive
same,AC50,[19],91 µM (active)
same,outcome,[20],inactive
